Laboratory results reported in the supplement of paper PMC6555819.

Each sequence was assayed on VDR:RXRa (NR concentration 270 nM, RXRa partner concentration 90 nM) (assay: PBM binding z-score (relative to random genomic background probes); higher = stronger binding; sequences stand for … in GC…GCGATTGACAGCGTAGAATGAAGG).
Method: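 Protein-binding microarray (Agilent 4x180K custom design, double-stranded 60-nt probes: 5' GC cap, 34-nt variable region, 24-nt constant primer region; full probe sequence given). Purified or IVT nuclear receptor:RXRα heterodimers (3:1 NR:RXRα, mostly 270:90 nM) or homodimers were incubated for 1 h in PBS with 2% milk and no ligand, then detected with Alexa488 antibodies. Fluorescence from o1-orientation probes (~5 replicates averaged) was converted to z-scores against 500 random hg19 background probes. Variable regions are seed direct-repeat (DR0–DR5) sites, all their single-nucleotide variants and half-site ablations.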

Sequence	PBM binding z-score
CGTCCAAGGTCAGAGAGGTCCGTGAATGCCGAGT	4.73
ACTAGCAGGCCAATGGTCACTCAAGATTAGTCCG	-0.614
TCTAGTTGGTCACGGAGGTCTCACACGACGGGTA	1.65
ATCTCTAGGTAGAGATAGTTCAGTGAATGCAAAT	0.159
TCTCGGAGGACACGAAAGGTCAGGGCTCGACATC	3.43
GCTTGTAGATCAAGGTTAGGAAAGACTAAGCTAA	-0.45
AGAACGAGGCCACGCTGAGTTGATAGCAGAGTAG	0.045
TCTGCTAGGTCACCGATGGTCAGCTAATCTGCTA	2.17
ATCTCTAGGTAGCAAGTTCAGTGAAAGAGAGGAC	1.35
AGAATGAGGTTACCAAAGATGAGGGAAACGCTTG	1.03
CGTCAAAGTTCAAGGTAACGAAACAGAAAGCAGC	3.7
ACTATTAGTTGACTTAGGGCAACCGGTACGACGC	1.16
CCGACTGGGGCATAAGGTTGCCATAAGCCAGCCC	-0.377
ACTAGTTGGTCAACTGAGGTCACACACAATTCGG	5.33
TCGATTAGGTTACCAATGGGGCATTCAGCTTTCT	0.441
AATACAGGGTCATCGTAGTCCAGAGTACGCACAG	5.65
CGAATTAGGTCAAGGACAGTGAATCTCCGCACGC	1.61
ACTAGTTCGTCAGCTGAGGTCACACACAATTCGG	4.7
CGAACTTGGTCATCCAGGACAGTGAATACATTGA	1.59
TCTAGTTGGTCACGGAGATCACACACGACGGGTA	0.966

Sequence	PBM binding z-score
ACTCTGAGGACAAAGGTCAGAGCTACGCCAGTGA	3.49
AGTCAAAGTTCATCTATGTAACGTAAGATATGCT	4.75
TCTTGTAGATCAGCAAGTTAAGAAAGCTGGCCAA	0.28
AGATGTAGGTTATCGGGTCATTCAGTTTGCGCAT	5.35
CAGACTAGGTCACCGGAAGGTCAAAGTCCGCATG	5.78
TGAATGAGGTTATAAGATCAGGGGACGTTGCAAA	1.16
GCTGCTAGGTCAACTGATGCTCAGCTAAAGCTCG	1.38
TTACCAAGGAGAAGGTCGTTGATCCCTCTGTAGA	0.838
GCGACTGGGGCAAAGCAGGTTAACATAAGGTTGG	0.364
TGAATTAGGTTATAAGATCAGGGAACGTTGCAAA	-0.0623
ATCTCTAGGTAAAAGTTCAGTGCATCCCGAGGAT	1.69
CCTGCTGGGCCAAAAAGGTCATTGATGCCGATAA	4.84
TCATATAGGTCAAGGTGAAAGTCGAACGATATGA	2.94
TCTGCTAGGTCAACCATGGTCAGCTAATCTGCTA	2.27
TCATATAGGTAAAGGTGAAAATCGAACGATATGA	0.688
ACTATAAGTTGACTTAGGGCAACCGATACGACGC	0.769
TAGCCTAGGTCAGATCGGGCCAGTACACGCTATA	0.906
ACTATTAGTTGAGACGAGGGCAACCGTTAGGTTG	0.546
ATCTGTAGGTAAAGATAGTTCAGTGAATGCAAAT	0.945
CCTAATGGGCCAAGGTCATTGATCAGTCAAAGCA	3.37
